Experimental data as given in the supplement of paper PMC6555819.

Experiments:
Experiment in all cases: PBM binding z-score (relative to random genomic background probes); higher = stronger binding; sequences stand for … in GC…GCGATTGACAGCGTAGAATGAAGG
[1] = test system: PPARg:RXRa DBDmut IVT, anti-RXR (DBD mutation: RXRa K156A/R161A, NR concentration 270 nM, RXRa partner concentration 90 nM)
How it was run: (§1)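 Probes were double-stranded and carried 34-nt variable regions with direct-repeat seeds, single-nucleotide variants, half-site ablations and random human genomic background sequences, printed on custom Agilent 4×180K protein-binding microarrays. Arrays were incubated 1 h with ligand-free nuclear receptor dimers in PBS pH 7.4, 2% milk, 0.02% Triton X-100, 1 mM DTT, 0.2 mg/mL BSA and 0.4 mg/ml salmon testes DNA. Antibodies against each partner (one per run) detected binding, and scanned fluorescence was regression-normalized. Binding z-scores use the random background probes as reference.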

[2] = test system: PPARg:RXRa IVT, anti-PPARg (NR concentration 270 nM, RXRa partner concentration 90 nM)
How it was run: as §1

[3] = test system: PPARg DBDmut:RXRa IVT, anti-PPARg (DBD mutation: PPARg1 K132A/R137A, NR concentration 270 nM, RXRa partner concentration 90 nM)
How it was run: as §1

[4] = test system: PPARg DBDmut IVT, anti-PPARg (DBD mutation: PPARg1 K132A/R137A, NR concentration 270 nM)
How it was run: as §1

[5] = test system: PPARg homodimer (NR concentration 180 nM)
How it was run: as §1

[6] = test system: PXR:RXRa (NR concentration 270 nM, RXRa partner concentration 90 nM)
How it was run: as §1

[7] = test system: PXR homodimer (NR concentration 270 nM)
How it was run: as §1

[8] = test system: RARa:RXR (NR concentration 270 nM, RXRa partner concentration 90 nM)
How it was run: as §1

[9] = test system: RARa homodimer (NR concentration 270 nM)
How it was run: as §1

[10] = test system: RARb:RXRa (NR concentration 270 nM, RXRa partner concentration 90 nM)
How it was run: as §1

Row | Sequence | PBM binding z-score [1] | PBM binding z-score [2] | PBM binding z-score [3] | PBM binding z-score [4] | PBM binding z-score [5] | PBM binding z-score [6] | PBM binding z-score [7] | PBM binding z-score [8] | PBM binding z-score [9] | PBM binding z-score [10]
1 | CCGTCTGGGGCAAGGTTACCATAACGCACAGCCA | 1.75 | 2.43 | -0.591 | -1.54 | 0.46 | 0.036 | -0.461 | 0.632 | 0.0974 | 1.72
2 | CTCGAAAGGTCGTGCTCTGGTGAGTATACCAAAC | 1.12 | 1.7 | 0.0542 | 0.48 | 1.41 | 2.92 | -0.238 | 3.6 | 0.169 | 3.86
3 | GCTGCTAGGTCAATTGATGGTCAGCTAAAGCTCG | 4.15 | 3.1 | -0.948 | 0.185 | 0.889 | 0.861 | -0.942 | 1.75 | -0.705 | 3.59
4 | TCTTGAAGATCAAAGGTTAAGAAAGCCGAAGCCT | 1.75 | 1.72 | 0.267 | 0.871 | 1.22 | 2.3 | 0.147 | 3.49 | 0.254 | 2.07
5 | ATCTCTAGGTAAAGATAGTACAGTGAATGCAAAT | 1.46 | 1.59 | 1.31 | 1.08 | 1.02 | 0.0817 | 0.418 | 0.0539 | 1.54 | 0.0238
6 | TCTTGTAGATCAATGGTTAAGAAAGCCGAAGCCT | 1.89 | 0.567 | 0.47 | 0.225 | -0.106 | 0.039 | -0.283 | 0.142 | 0.324 | -0.236
7 | CGTCCAAGGTCAGAGAGTTCAGTGAATGCCGAGT | 2.97 | 2.07 | -0.209 | -1.29 | 2.85 | 6.75 | 14.2 | 4.08 | 1.32 | 4.78
8 | TCATACAGGTAATACAGGTGAAAGTCGGCATCTA | 3.1 | 2.32 | 1.11 | 1.28 | 1.24 | 0.855 | 0.48 | 1.23 | 1.28 | 0.835
9 | GCTCGGTGGACAAGGTCAGAGCTTTGTCCGTAGA | 0.124 | 0.413 | -1.69 | -0.301 | 0.136 | 1.68 | -0.455 | 2.25 | -0.966 | 2.68
10 | ACTATAAGTTGACTTAGGGCAACCGATACGACGC | -0.174 | 0.419 | 0.924 | 0.648 | 0.0162 | 0.385 | 0.624 | 0.604 | 0.56 | 1.2
11 | CCTATTAGTTGACCATAAGGGCAACCTAAGCTCG | 0.374 | 0.836 | 0.365 | 0.874 | 1.32 | 0.876 | 0.98 | 1.49 | 2.27 | 1.57
12 | CCTTACGGGTCACTGACATGTTATAGCATTTGGA | 3.55 | 4.1 | 1.46 | 0.945 | 1.83 | 3.22 | 0.262 | 4.06 | 1.38 | 4.06
